This is an account of results in PubChem BioAssay (Tox21).

Results filed as inconclusive are left out. A call without a number means that no potency is given here. Some structures have more than one record in an assay (separate samples or runs), and their calls can disagree. Active and inactive are the calls of the source. Unless noted, calls come from the whole dose curve.

Chain of D(2) dopamine receptor (Homo sapiens) (P14416 whole entry, looked up): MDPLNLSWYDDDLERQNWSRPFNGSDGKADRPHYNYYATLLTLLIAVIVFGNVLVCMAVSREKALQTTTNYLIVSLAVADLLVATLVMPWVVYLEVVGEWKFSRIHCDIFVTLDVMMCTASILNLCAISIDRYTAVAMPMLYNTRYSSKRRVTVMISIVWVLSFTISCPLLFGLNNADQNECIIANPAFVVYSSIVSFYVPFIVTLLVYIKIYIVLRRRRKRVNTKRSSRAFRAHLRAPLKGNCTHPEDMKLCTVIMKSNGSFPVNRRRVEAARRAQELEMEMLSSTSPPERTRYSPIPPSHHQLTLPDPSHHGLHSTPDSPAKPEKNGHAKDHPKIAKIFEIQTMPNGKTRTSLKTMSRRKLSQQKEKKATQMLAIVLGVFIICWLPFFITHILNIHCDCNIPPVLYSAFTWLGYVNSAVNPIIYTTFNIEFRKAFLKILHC
Chain of Beta-2 adrenergic receptor (Homo sapiens) (P07550 whole entry, looked up): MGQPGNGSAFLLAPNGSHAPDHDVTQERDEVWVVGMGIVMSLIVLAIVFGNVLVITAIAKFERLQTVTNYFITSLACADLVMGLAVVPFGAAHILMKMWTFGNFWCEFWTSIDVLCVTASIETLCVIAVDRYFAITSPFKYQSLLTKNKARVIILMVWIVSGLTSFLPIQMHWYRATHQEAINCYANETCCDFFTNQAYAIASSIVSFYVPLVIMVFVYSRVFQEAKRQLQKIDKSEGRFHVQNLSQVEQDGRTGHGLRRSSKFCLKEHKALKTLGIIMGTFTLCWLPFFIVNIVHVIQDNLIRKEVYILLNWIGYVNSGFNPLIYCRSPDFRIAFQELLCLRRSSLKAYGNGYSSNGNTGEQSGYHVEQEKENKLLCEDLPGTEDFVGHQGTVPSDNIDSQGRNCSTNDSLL

For the first experiment, the target named is Beta-2 adrenergic receptor (Homo sapiens) (UniProt P07550). The experiment in a line: Adrenergic beta2 receptor (ADRB2) small molecule agonists, cell-based qHTS assay (AID 1963593).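 Note: CHO cells stably overexpressing human ADRB2.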 The conditions noted are these: CHO-ADRB2 cells, cAMP HTRF, 30 min; series mostly up to 92.4 µM. In outline:
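CHO cells stably over-expressing ADRB2 were plated overnight at 37C, then dosed with compounds plus a stimulation mix containing 100uM IBMX and 25uM Ro-20-1724 for 0.5hr at room temperature. cAMP was measured by HTRF competition, 1hr.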
Consider `CC(=O)O[C@]1(C(C)=O)CC[C@H]2[C@@H]3C[C@H](C)C4=CC(=O)CC[C@]4(C)[C@H]3CC[C@@]21C`, for which the Potency entry is “inactive”.

For the compound `COC(=O)c1ccc(O)cc1`, the Potency result was “inactive”.

With `CCCCCCCCCCN`, the Potency result was “inactive”.

Consider `CCCCN(CCCC)CCCC`, for which the Potency entry is “inactive”.

For `CCCCCCC(C)O` (stereo not drawn), the Potency result is “inactive”.

Turning to `Cc1ccc(S(=O)(=O)NCl)cc1`, the Potency entry is “inactive”.

Consider `CC(=O)O[C@]1(C(C)=O)CC[C@H]2[C@@H]3C=C(Cl)C4=CC(=O)CC[C@]4(C)[C@H]3CC[C@@]21C`, for which the Potency result was “inactive”.

For `CCC(C)C=O` (stereo not drawn), the Potency entry is “inactive”.

`CC(C)[N+](C)(CCOC(=O)C1c2ccccc2Oc2ccccc21)C(C)C`: the Potency result was “inactive”.

`CC(C)(C)NC(=O)[C@H]1CC[C@H]2[C@@H]3CC[C@H]4NC(=O)C=C[C@]4(C)[C@H]3CC[C@]12C`: the Potency result was “inactive”.

Turning to `CCCCC/C=C\C/C=C\CCCCCCCC(=O)O`, the Potency result was “inactive”.

For `CC(=O)c1ccc(O)cc1`, the Potency result was “inactive”.

In the case of `NC(=O)c1ccccc1O`, the Potency result was “inactive”.

`CC(C)CC(C)CC(O)CC(C)C` (stereo not drawn): the Potency result was “inactive”.

With `C[C@]12CCC(=O)C=C1CC[C@@H]1[C@@H]2C(=O)C[C@@]2(C)[C@H]1CC[C@]2(O)C(=O)CO`, the Potency entry was “inactive”.

`CC(=O)Nc1ccc(C(=O)O)cc1`: the Potency entry is “inactive”.

Turning to `Nc1c2c(nc3ccccc13)CCCC2`, the Potency result was “inactive”.

Turning to `CCOC(N)=O`, the Potency result is “inactive”.

For the compound `NC(=O)NO`, the Potency entry is “inactive”.

In the case of `O=C(O)CN(CC(=O)O)CC(=O)O`, the Potency entry is “inactive”.

Consider `O=CCCCC=O`, for which the Potency result was “inactive”.

`CCc1ccc(CCOc2ccc(CC3SC(=O)NC3=O)cc2)nc1` (stereo not drawn): the Potency entry is “inactive”.

As for `Cc1nnc(NS(=O)(=O)c2ccc(N)cc2)s1`, the Potency result is “inactive”.

In a further experiment the target is D(2) dopamine receptor (Homo sapiens) (UniProt P14416). The experiment in a line: Dopamine D2 receptor (DRD2) small molecule agonists, cell-based qHTS assay (AID 1963594). Note: nearly all actives have a fitted effect of over 35% in size. Note: potency is the fitted concentration of half-maximal effect. The settings on record: HEK293-DRD2 cAMP HTRF, agonist mode, 30 min; series mostly up to 92.4 µM. The method in brief:
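HEK293 cells stably expressing DRD2 were cultured 24 h at 37 C, then given Ro20-1724 (0.1 mM final) and compounds for 10 min at room temperature. NKH477 (200nM) was then added for 30 min. cAMP was read by HTRF.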
(In qHTS, concentration-response curves come from the screen itself.)
On to `CC(=O)O[C@]1(C(C)=O)CC[C@H]2[C@@H]3C[C@H](C)C4=CC(=O)CC[C@]4(C)[C@H]3CC[C@@]21C`, for which the Potency result is “inactive”.

In the case of `COC(=O)c1ccc(O)cc1`, the Potency result was “inactive”.

With `CC(=O)CC(C)(C)O`, the Potency entry was “inactive”.

Take `O=c1[nH]cc(F)c(=O)[nH]1`: the Potency entry was “inactive”.

Take `COc1ccc(Cl)cc1C(=O)NCCc1ccc(S(=O)(=O)NC(=O)NC2CCCCC2)cc1`: the Potency entry was “inactive”.

For `CC(=O)OC/C=C(C)/C=C/C=C(C)/C=C/C1=C(C)CCCC1(C)C`, the Potency result is “inactive”.

As to `CCCCCCCCCCN`, the Potency entry is “inactive”.

As for `C[C@H]1C[C@H]2[C@@H]3CCC4=CC(=O)C=C[C@]4(C)[C@@]3(F)[C@@H](O)C[C@]2(C)[C@@]1(O)C(=O)CO`, the Potency entry is “inactive”.

Regarding `CCCCN(CCCC)CCCC`, the Potency entry is “inactive”.

On to `CCCCCCC(C)O` (stereo not drawn), for which the Potency entry was “inactive”.

For `O=[Se](O)O`, the Potency result was “inactive”.

For the compound `Cc1ccc(S(=O)(=O)NCl)cc1`, the Potency entry is “inactive”.

In the case of `CC(=O)O[C@]1(C(C)=O)CC[C@H]2[C@@H]3C=C(Cl)C4=CC(=O)CC[C@]4(C)[C@H]3CC[C@@]21C`, the Potency entry was “inactive”.

Regarding `CCC(C)C=O` (stereo not drawn), the Potency result is “inactive”.

In the case of `CC1(C)S[C@@H]2[C@H](NC(=O)[C@H](N)c3ccccc3)C(=O)N2[C@H]1C(=O)O`, the Potency entry was “inactive”.

With `CC(C)[N+](C)(CCOC(=O)C1c2ccccc2Oc2ccccc21)C(C)C`, the Potency result is “inactive”.

Take `CC(C)(C)NC(=O)[C@H]1CC[C@H]2[C@@H]3CC[C@H]4NC(=O)C=C[C@]4(C)[C@H]3CC[C@]12C`: the Potency result is “inactive”.

With `Cn1c(=O)c2[nH]cnc2n(C)c1=O`, the Potency result was “inactive”.

As for `CCCCC/C=C\C/C=C\CCCCCCCC(=O)O`, the Potency entry is “inactive”.

Regarding `CCCc1c(OCCCCc2nn[nH]n2)ccc(C(C)=O)c1O`, the Potency entry is “inactive”.

For `CC(=O)c1ccc(O)cc1`, the Potency result was “inactive”.

Consider `NC(=O)c1ccccc1O`, for which the Potency result was “inactive”.

As to `CC(C)CC(C)CC(O)CC(C)C` (stereo not drawn), the Potency is 1.8 nM (active) and inactive.

As to `C[C@]12CCC(=O)C=C1CC[C@@H]1[C@@H]2C(=O)C[C@@]2(C)[C@H]1CC[C@]2(O)C(=O)CO`, the Potency result is “inactive”.

`CC(=O)Nc1ccc(C(=O)O)cc1`: the Potency entry was “inactive”.

`Nc1c2c(nc3ccccc13)CCCC2`: the Potency result is “inactive”.

For `C[C@H]1C[C@@H]2[C@H]([C@@H](O)C[C@@]3(C)[C@H]2CC[C@]3(O)C(=O)CO)[C@@]2(C)C=CC(=O)C=C12`, the Potency result was “inactive”.

As for `C=CCNC(N)=S`, the Potency result is “inactive”.

Consider `CC(=O)Nc1ccc(C(=O)CCl)cc1`, for which the Potency entry was “inactive”.

For `CCOC(N)=O`, the Potency entry is “inactive”.

Take `NC(=O)NO`: the Potency result is “inactive”.

On to `O=C(O)CN(CC(=O)O)CC(=O)O`, for which the Potency entry was “inactive”.

As to `CN1C(C(=O)Nc2ccccn2)=C(O)c2ccccc2S1(=O)=O`, the Potency entry was “inactive”.

For the compound `O=CCCCC=O`, the Potency result is “inactive”.

Turning to `CCN(CC)CCOC(=O)c1ccc(N)cc1`, the Potency entry was “inactive”.

In the case of `CC(C)Cc1ccc(C(C)C(=O)O)cc1` (stereo not drawn), the Potency result was “inactive”.

For the compound `O=c1c(-c2ccc(O)cc2)coc2cc(O)cc(O)c12`, the Potency result is “inactive”.

With `CCc1ccc(CCOc2ccc(CC3SC(=O)NC3=O)cc2)nc1` (stereo not drawn), the Potency entry was “inactive”.

Regarding `Cc1nnc(NS(=O)(=O)c2ccc(N)cc2)s1`, the Potency result was “inactive”.

For the next experiment the target is unchanged. The experiment in a line: Dopamine D2 receptor (DRD2) small molecule antagonists, cell-based qHTS assay (AID 1963595; active = well fitted inhibition curve with a large enough effect in the signal ratio in the repeat runs, with a control signal flat; the % refers to the signal ratio). The conditions noted are these: HEK293-DRD2 cAMP HTRF antagonist mode; series mostly up to 92.4 µM. In outline:
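Antagonist mode in DRD2-HEK293 cells: after compound addition with 0.1 mM Ro20-1724, cells received quinpirole (12 nM) and NKH477 (200 nM) for 30 min at room temperature; HTRF cAMP read after 1 h detection.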
As to `CC(=O)O[C@]1(C(C)=O)CC[C@H]2[C@@H]3C[C@H](C)C4=CC(=O)CC[C@]4(C)[C@H]3CC[C@@]21C`, the Potency entry is “inactive”.

As to `O=c1[nH]cc(F)c(=O)[nH]1`, the Potency result was “inactive”.

Turning to `COc1ccc(Cl)cc1C(=O)NCCc1ccc(S(=O)(=O)NC(=O)NC2CCCCC2)cc1`, the Potency result was “inactive”.

As to `CC(=O)OC/C=C(C)/C=C/C=C(C)/C=C/C1=C(C)CCCC1(C)C`, the Potency result was “inactive”.

As to `CCCCCCCCCCN`, the Potency entry was “inactive”.

On to `C[C@H]1C[C@H]2[C@@H]3CCC4=CC(=O)C=C[C@]4(C)[C@@]3(F)[C@@H](O)C[C@]2(C)[C@@]1(O)C(=O)CO`, for which the Potency result was “inactive”.

`CCCCN(CCCC)CCCC`: the Potency result is “inactive”.

On to `CCCCCCC(C)O` (stereo not drawn), for which the Potency entry was “inactive”.

`Cc1ccc(S(=O)(=O)NCl)cc1`: the Potency result was “inactive”.

Consider `CC(=O)O[C@]1(C(C)=O)CC[C@H]2[C@@H]3C=C(Cl)C4=CC(=O)CC[C@]4(C)[C@H]3CC[C@@]21C`, for which the Potency entry was “inactive”.

Turning to `CCC(C)C=O` (stereo not drawn), the Potency entry is “inactive”.

On to `CC1(C)S[C@@H]2[C@H](NC(=O)[C@H](N)c3ccccc3)C(=O)N2[C@H]1C(=O)O`, for which the Potency entry is “inactive”.

For `CC(C)[N+](C)(CCOC(=O)C1c2ccccc2Oc2ccccc21)C(C)C`, the Potency result is “inactive”.

As to `CC(C)(C)NC(=O)[C@H]1CC[C@H]2[C@@H]3CC[C@H]4NC(=O)C=C[C@]4(C)[C@H]3CC[C@]12C`, the Potency result is “inactive”.

For `Cn1c(=O)c2[nH]cnc2n(C)c1=O`, the Potency entry is “inactive”.

As to `CCCCC/C=C\C/C=C\CCCCCCCC(=O)O`, the Potency result was “inactive”.

For `CCCc1c(OCCCCc2nn[nH]n2)ccc(C(C)=O)c1O`, the Potency result was “inactive”.

On to `CC(=O)c1ccc(O)cc1`, for which the Potency entry is “inactive”.

As for `NC(=O)c1ccccc1O`, the Potency entry is “inactive”.

Regarding `CC(C)CC(C)CC(O)CC(C)C` (stereo not drawn), the Potency result was “inactive”.

Regarding `C[C@]12CCC(=O)C=C1CC[C@@H]1[C@@H]2C(=O)C[C@@]2(C)[C@H]1CC[C@]2(O)C(=O)CO`, the Potency result was “inactive”.

Take `CC(=O)Nc1ccc(C(=O)O)cc1`: the Potency result was “inactive”.

Turning to `Nc1c2c(nc3ccccc13)CCCC2`, the Potency result was “inactive”.

For the compound `C[C@H]1C[C@@H]2[C@H]([C@@H](O)C[C@@]3(C)[C@H]2CC[C@]3(O)C(=O)CO)[C@@]2(C)C=CC(=O)C=C12`, the Potency result is “inactive”.

As for `C=CCNC(N)=S`, the Potency entry was “inactive”.

For `CCOC(N)=O`, the Potency entry was “inactive”.

With `NC(=O)NO`, the Potency result is “inactive”.

Regarding `O=C(O)CN(CC(=O)O)CC(=O)O`, the Potency entry is “inactive”.

For `CN1C(C(=O)Nc2ccccn2)=C(O)c2ccccc2S1(=O)=O`, the Potency result is “inactive”.

As for `O=CCCCC=O`, the Potency entry is “inactive”.

For `COCCc1ccc(OCC(O)CNC(C)C)cc1` (stereo not drawn), the Potency result was “inactive”.

Turning to `CCN(CC)CCOC(=O)c1ccc(N)cc1`, the Potency result was “inactive”.

Regarding `CC(C)Cc1ccc(C(C)C(=O)O)cc1` (stereo not drawn), the Potency result was “inactive”.

Turning to `O=c1c(-c2ccc(O)cc2)coc2cc(O)cc(O)c12`, the Potency result was “inactive”.

Consider `CCc1ccc(CCOc2ccc(CC3SC(=O)NC3=O)cc2)nc1` (stereo not drawn), for which the Potency entry is “inactive”.

As for `Cc1nnc(NS(=O)(=O)c2ccc(N)cc2)s1`, the Potency result is “inactive”.
